# According to PubChem BioAssay (EPA / NIEHS):
# Inconclusive results are not listed. The source made the active and inactive calls. Rule for the calls, unless noted: active = hit-call score of the fitted dose curve at least 0.9, where 1 is the maximum; inactive = score below 0.9.
# Experiments:
# [1] = ATG_CRE_CIS: Attagene CIS-FACTORIAL HepG2 Assay for human cAMP Responsive Element (CRE) binding protein 3 (AID 2282926); conditions: HepG2 CRE cis-reporter, Attagene multiplexed mRNA; actives raise or lower the signal
# In short: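 Endogenous CRE-binding activity in HepG2 is reported through a cis-regulated transfected reporter. Following a day of exposure, mRNA levels are determined by reverse transcription PCR and fluorescent fragment analysis; fits run in both directions versus DMSO.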
# [2] = biological target: Paired box protein Pax-6 (Homo sapiens) (UniProt P26367); test: ATG_Pax6_CIS: Attagene CIS-FACTORIAL HepG2 Assay for human Paired Box 6 (PAX6) (AID 2282956); conditions: HepG2 CIS-FACTORIAL PAX6 reporter transcription, RNA readout; actives raise or lower the signal
# Paired box protein Pax-6 (Homo sapiens), sequence (P26367 whole entry, looked up): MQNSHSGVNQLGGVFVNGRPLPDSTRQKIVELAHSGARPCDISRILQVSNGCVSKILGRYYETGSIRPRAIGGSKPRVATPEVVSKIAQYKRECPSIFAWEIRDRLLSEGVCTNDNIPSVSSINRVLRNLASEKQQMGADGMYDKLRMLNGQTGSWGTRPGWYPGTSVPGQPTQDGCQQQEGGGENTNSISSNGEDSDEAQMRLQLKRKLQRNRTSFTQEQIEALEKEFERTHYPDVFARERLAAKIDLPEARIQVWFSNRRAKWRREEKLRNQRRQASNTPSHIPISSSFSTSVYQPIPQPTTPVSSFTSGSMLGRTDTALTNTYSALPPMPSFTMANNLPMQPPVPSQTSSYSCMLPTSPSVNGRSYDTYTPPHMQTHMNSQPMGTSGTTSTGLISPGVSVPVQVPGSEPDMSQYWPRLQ
# In short: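 HepG2 cells transiently transfected with multiplexed cis-promoter reporter units (endogenous TF activity) were dosed for 24 h. Reporter mRNA was quantified by RT-PCR, 6-FAM labeling, HpaI digestion and capillary electrophoresis; bidirectional fitting versus DMSO baseline.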
# [3] = biological target: Transcription factor Sp1 (Homo sapiens) (UniProt P08047); test: ATG_Sp1_CIS: Attagene CIS-FACTORIAL HepG2 Assay for human Specificity Protein 1 (Sp1) (AID 2282961); conditions: HepG2 Sp1 cis-reporter transcription, actives raise or lower the signal
# Transcription factor Sp1 (Homo sapiens), sequence (P08047 whole entry, looked up, the tested form may be a part): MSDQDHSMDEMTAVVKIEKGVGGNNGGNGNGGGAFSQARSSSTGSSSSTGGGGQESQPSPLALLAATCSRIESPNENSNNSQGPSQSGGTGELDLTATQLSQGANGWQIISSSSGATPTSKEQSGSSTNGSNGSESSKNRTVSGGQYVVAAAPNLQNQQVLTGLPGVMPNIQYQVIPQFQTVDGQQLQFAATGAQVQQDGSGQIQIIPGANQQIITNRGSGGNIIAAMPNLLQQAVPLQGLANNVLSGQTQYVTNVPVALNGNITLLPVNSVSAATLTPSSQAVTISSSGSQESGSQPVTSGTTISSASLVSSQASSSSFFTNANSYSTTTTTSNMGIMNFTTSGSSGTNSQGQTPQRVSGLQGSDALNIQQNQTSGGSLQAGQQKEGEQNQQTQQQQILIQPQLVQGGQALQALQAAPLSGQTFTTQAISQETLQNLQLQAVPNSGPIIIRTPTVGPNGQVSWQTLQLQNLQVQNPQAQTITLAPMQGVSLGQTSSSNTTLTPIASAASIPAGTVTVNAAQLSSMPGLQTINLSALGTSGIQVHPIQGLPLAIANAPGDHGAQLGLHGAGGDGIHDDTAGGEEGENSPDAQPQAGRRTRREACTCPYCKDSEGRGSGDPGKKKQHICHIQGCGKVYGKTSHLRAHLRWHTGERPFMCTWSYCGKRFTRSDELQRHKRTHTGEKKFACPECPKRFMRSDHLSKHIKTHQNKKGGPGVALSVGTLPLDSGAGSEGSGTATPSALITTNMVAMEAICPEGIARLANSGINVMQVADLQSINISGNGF
# In short: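 Endpoint reflects endogenous Sp1 transcriptional activity, not an exogenous fusion protein: HepG2 cells with transfected cis-regulated reporters, 24 h dosing, RT-PCR/capillary electrophoresis mRNA read-out, DMSO-normalised bidirectional fit.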
# [4] = ATG_SREBP_CIS: Attagene CIS-FACTORIAL HepG2 Assay for human Sterol Regulatory Element Binding (SREBP) (AID 2282962); conditions: HepG2 Attagene cis-factorial SREBP reporter, mRNA; actives raise or lower the signal
# In short: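 HepG2 cells transiently transfected with multiplexed cis-element reporter units report endogenous transcription factor activity. After 24 h of chemical exposure, reporter mRNA was quantified by RT-PCR, 6-FAM labelling, HpaI digestion and capillary electrophoresis; bidirectional fits used DMSO as baseline.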
# [5] = biological target: Signal transducer and activator of transcription 3 (Homo sapiens) (UniProt P40763); test: ATG_STAT3_CIS: Attagene CIS-FACTORIAL HepG2 Assay for human Signal Transducer and Activator of Transcription 3 (STAT3) (AID 2282963); conditions: HepG2, Attagene cis-factorial STAT3 reporter transcription; actives raise or lower the signal
# Signal transducer and activator of transcription 3 (Homo sapiens), sequence (P40763 whole entry, looked up): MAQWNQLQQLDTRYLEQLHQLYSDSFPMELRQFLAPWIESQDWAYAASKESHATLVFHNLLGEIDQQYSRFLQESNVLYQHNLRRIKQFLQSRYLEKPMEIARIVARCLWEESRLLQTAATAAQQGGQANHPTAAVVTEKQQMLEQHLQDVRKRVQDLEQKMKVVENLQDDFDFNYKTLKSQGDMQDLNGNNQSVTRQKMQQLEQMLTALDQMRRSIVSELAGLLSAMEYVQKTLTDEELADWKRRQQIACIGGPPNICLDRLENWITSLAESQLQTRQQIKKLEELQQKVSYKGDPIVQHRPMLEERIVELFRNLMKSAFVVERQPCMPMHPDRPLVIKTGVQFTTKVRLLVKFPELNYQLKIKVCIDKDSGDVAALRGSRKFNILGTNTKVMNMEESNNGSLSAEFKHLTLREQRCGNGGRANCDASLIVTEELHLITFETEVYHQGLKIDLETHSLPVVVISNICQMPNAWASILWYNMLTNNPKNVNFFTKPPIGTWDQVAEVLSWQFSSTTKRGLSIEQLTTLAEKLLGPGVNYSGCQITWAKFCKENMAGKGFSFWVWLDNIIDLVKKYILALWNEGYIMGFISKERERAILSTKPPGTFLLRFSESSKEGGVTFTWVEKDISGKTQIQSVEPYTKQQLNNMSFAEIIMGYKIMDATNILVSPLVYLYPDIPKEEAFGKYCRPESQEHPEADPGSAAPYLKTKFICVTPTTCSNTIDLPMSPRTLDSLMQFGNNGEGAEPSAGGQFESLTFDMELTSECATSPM
# In short: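 After a 24 h compound incubation, total RNA from MRTU-transfected HepG2 cells was converted to cDNA and reporter sequences PCR-amplified, labelled and profiled by capillary electrophoresis. Gain and loss of signal were referenced to DMSO.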
# [6] = ATG_TA_CIS: Attagene CIS-FACTORIAL HepG2 Assay for human TA Basal Promoter (AID 2282964); conditions: HepG2 Attagene CIS-factorial TA basal promoter reporter; actives raise or lower the signal
# In short: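 Background-control readout: TA basal promoter reporter mRNA, fitted in both directions relative to DMSO. Measured by RT-PCR and capillary electrophoresis 24 hours after treating HepG2 human liver cells transiently carrying multiplexed cis-regulated reporter constructs.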
# [7] = ATG_TCF_b_cat_CIS: Attagene CIS-FACTORIAL HepG2 Assay for human T-Cell-Factor with beta-catenin (TCF/b-cat) (AID 2282965); conditions: HepG2 TCF/beta-catenin cis-reporter transcription, actives raise or lower the signal
# In short: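 Measured: reporter mRNA in HepG2 transiently transfected with cis-promoter reporter units, 24 h after chemical addition. Fitting was bidirectional, DMSO as negative control.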
# [8] = ATG_TAL_CIS: Attagene CIS-FACTORIAL HepG2 Assay for human TAL Basal Promoter (AID 2282966); conditions: HepG2 Attagene cis-factorial TAL promoter reporter; actives raise or lower the signal;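 note: background control endpoint measuring basal TAL promoter reporter mRNA not a specific factor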
# In short: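 In this cell-based multiplex, HepG2 liver cells bearing cis-promoter reporter constructs are dosed for 24 hours. Total RNA is reverse-transcribed and amplified, labelled fragments are sized by capillary electrophoresis, and signal changes are fitted bidirectionally versus DMSO.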
# [9] = ATG_TGFb_CIS: Attagene CIS-FACTORIAL HepG2 Assay for human Transforming Growth Factor (TGF) (AID 2282967); conditions: HepG2 Attagene CIS TGFb reporter, mRNA transcription; actives raise or lower the signal
# In short: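 Endogenous TGFB1-linked transcription factor activity read as reporter mRNA via RT-PCR and capillary electrophoresis, 24 h after dosing transiently transfected HepG2 cells. Gain or loss of signal fitted relative to DMSO.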
# [10] = ATG_VDRE_CIS: Attagene CIS-FACTORIAL HepG2 Assay for human Vitamin D Receptor Element (VDRE) (AID 2282968); conditions: HepG2 VDRE cis-reporter transcription, actives raise or lower the signal
# In short: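 In transiently transfected HepG2 liver cells, gain or loss of reporter mRNA after 24 h exposure is scored relative to DMSO, using fluorescence detection by capillary electrophoresis of RT-PCR products.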
# [11] = ATG_M_32_TRANS: Attagene TRANS-FACTORIAL HepG2 Assay for M32 Transcription Factor (Internal Marker) (AID 2282984; active = hit-call score of the fitted dose curve at least 0.9, where 1 is the maximum;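 note: transcript level of a background control reporter unit measured by RT-PCR and capillary electrophoresis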); conditions: HepG2 Attagene TRANS M32 internal marker reporter
# In short: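 Using transiently transfected HepG2 cells exposed to test chemicals for 24 h, reporter transcripts are converted to labelled cDNA fragments and quantified by capillary electrophoresis. DMSO defines the activity baseline.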
# [12] = biological target: Transcriptional activator Myb (Homo sapiens) (UniProt P10242); test: ATG_Myb_CIS: Attagene CIS-FACTORIAL HepG2 Assay for human Myeloblastosis (Myb) Proto-Oncogene Transcription Factor (AID 2282986); conditions: HepG2 Attagene CIS-FACTORIAL Myb reporter transcription; actives raise or lower the signal
# Transcriptional activator Myb (Homo sapiens), sequence (P10242 whole entry, looked up): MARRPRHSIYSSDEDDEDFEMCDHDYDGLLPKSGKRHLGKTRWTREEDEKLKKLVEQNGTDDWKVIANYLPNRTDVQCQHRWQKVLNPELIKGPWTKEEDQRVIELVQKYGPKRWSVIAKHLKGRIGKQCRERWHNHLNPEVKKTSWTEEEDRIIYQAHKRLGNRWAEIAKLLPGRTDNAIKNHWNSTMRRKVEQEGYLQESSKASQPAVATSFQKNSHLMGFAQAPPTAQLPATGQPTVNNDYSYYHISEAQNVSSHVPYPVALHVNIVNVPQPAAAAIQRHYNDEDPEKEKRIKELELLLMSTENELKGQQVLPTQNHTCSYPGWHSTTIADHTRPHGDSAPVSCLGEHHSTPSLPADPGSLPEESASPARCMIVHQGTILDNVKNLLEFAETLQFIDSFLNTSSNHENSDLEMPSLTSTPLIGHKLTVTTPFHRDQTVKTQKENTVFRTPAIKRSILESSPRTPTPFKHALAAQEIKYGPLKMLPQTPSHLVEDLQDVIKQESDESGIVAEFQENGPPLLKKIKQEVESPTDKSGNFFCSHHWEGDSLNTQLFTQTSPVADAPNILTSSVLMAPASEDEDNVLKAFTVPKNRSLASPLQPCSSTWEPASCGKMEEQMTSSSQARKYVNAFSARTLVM
# In short: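 In this HepG2 transient-transfection format, cis-regulated reporter mRNA is quantified 24 h post-dosing by RT-PCR with capillary electrophoresis, fitted bidirectionally to DMSO baseline.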
# [13] = biological target: Nuclear respiratory factor 1 (Homo sapiens) (UniProt Q16656); test: ATG_NRF1_CIS: Attagene CIS-FACTORIAL HepG2 Assay for human Nuclear Respiratory Factor 1 (NRF1) Orphan Gene (AID 2282987); conditions: HepG2 NRF1 cis-element reporter, Attagene multiplex; actives raise or lower the signal
# Nuclear respiratory factor 1 (Homo sapiens), sequence (Q16656 whole entry, looked up): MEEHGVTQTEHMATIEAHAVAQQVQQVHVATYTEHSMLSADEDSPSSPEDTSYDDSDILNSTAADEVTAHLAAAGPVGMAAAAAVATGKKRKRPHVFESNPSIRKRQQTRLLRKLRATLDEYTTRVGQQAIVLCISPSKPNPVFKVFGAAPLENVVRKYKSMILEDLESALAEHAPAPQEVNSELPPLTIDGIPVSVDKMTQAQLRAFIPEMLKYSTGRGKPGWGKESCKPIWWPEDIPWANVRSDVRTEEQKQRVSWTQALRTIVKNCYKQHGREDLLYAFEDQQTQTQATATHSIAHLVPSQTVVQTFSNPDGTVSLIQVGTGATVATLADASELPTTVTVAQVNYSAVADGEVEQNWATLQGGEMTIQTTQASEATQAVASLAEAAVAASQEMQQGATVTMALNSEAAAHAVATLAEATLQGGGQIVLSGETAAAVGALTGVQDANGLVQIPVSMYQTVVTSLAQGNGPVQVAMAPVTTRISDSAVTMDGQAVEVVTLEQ
# In short: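 Using DMSO as baseline, gain- or loss-of-signal was fitted for reporter mRNA levels in HepG2 cells transiently transfected with cis-regulated reporter units. Samples were taken 24 h after dosing and read by RT-PCR with capillary electrophoresis.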
# [14] = ATG_NFI_CIS: Attagene CIS-FACTORIAL HepG2 Assay for human Nuclear Factor I (NFI) (AID 2282989); conditions: HepG2 cis-regulatory reporter, NFI response element transcription; actives raise or lower the signal
# In short: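 Reporter transcripts were measured by RT-PCR with fluorescent primer extension and capillary electrophoresis 24 h post-treatment. HepG2 cells carried transiently transfected cis-regulated reporter constructs reporting endogenous factor activity; gain or loss fitted against DMSO baseline.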
# [15] = biological target: Myc proto-oncogene protein (Homo sapiens) (UniProt P01106); test: ATG_Myc_CIS: Attagene CIS-FACTORIAL HepG2 Assay for human Myelocytomatosis (Myc) Proto-Oncogene Transcription Factor (AID 2282990); conditions: HepG2, Attagene cis-reporter transcription factor activity; actives raise or lower the signal
# Myc proto-oncogene protein (Homo sapiens), sequence (P01106 whole entry, looked up): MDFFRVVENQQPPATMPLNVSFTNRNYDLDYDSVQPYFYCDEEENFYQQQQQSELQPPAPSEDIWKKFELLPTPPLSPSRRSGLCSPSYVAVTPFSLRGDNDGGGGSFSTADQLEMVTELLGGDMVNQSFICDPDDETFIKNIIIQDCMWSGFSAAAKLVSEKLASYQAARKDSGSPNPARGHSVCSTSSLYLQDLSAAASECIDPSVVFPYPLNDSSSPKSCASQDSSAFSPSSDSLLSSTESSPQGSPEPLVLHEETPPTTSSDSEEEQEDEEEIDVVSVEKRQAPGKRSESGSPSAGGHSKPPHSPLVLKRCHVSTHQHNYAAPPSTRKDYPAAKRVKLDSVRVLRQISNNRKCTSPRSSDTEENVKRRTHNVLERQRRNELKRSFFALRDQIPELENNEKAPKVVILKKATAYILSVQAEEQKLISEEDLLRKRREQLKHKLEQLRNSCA
# In short: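 Cells of the HepG2 human liver line bear multiple cis-driven reporter transcription units. Reporter mRNA after 24 h exposure is reverse-transcribed, amplified, labelled and resolved by capillary electrophoresis, with gain- or loss-of-signal fitting relative to DMSO.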
# [16] = ATG_NF_kB_CIS: Attagene CIS-FACTORIAL HepG2 Assay for human Nuclear Factor Kappa B (NF-kB) (AID 2282991); conditions: HepG2 Attagene cis-factorial NF-kB reporter mRNA; actives raise or lower the signal
# In short: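 Endpoint from a 52-component multiplexed HepG2 reporter panel: cis-regulated transcription units transiently transfected, 24 h dosing, reporter mRNA quantified by RT-PCR and capillary electrophoresis, scored as increase or decrease against DMSO.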
# [17] = ATG_Oct_MLP_CIS: Attagene CIS-FACTORIAL HepG2 Assay for human Octamer-Binding Transcription Factor (Oct) (AID 2282993); conditions: HepG2 Attagene cis-factorial Oct reporter, mRNA; actives raise or lower the signal
# In short: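 Readout is reporter transcript level from RT-PCR with fluorescent primer extension and capillary electrophoresis, fitted in both directions against DMSO. Transfected HepG2 reporter units report endogenous factor activity after 24 h dosing.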
# [18] = biological target: Aryl hydrocarbon receptor (Homo sapiens) (UniProt P35869); test: ATG_Ahr_CIS: Attagene CIS-FACTORIAL HepG2 Assay for human Aryl Hydrocarbon Receptor (Ahr) (AID 2282930); conditions: HepG2 AhR cis-factorial reporter transcription; actives raise or lower the signal
# In short: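 HepG2, transient MRTU (cis) transfection, 24 h exposure. RNA → cDNA → PCR → 6-FAM primer extension → HpaI 2 h 37 C → CE. Fit: bidirectional, DMSO baseline.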
# [19] = biological target: Hepatocyte nuclear factor 3-beta (Homo sapiens) (UniProt Q9Y261); test: ATG_FoxA2_CIS: Attagene CIS-FACTORIAL HepG2 Assay for human Forkhead box A2 (FOXA2) (AID 2282942); conditions: HepG2 cis-reporter transcription factor activity, 24 h; actives raise or lower the signal
# Hepatocyte nuclear factor 3-beta (Homo sapiens), sequence (Q9Y261 whole entry, looked up): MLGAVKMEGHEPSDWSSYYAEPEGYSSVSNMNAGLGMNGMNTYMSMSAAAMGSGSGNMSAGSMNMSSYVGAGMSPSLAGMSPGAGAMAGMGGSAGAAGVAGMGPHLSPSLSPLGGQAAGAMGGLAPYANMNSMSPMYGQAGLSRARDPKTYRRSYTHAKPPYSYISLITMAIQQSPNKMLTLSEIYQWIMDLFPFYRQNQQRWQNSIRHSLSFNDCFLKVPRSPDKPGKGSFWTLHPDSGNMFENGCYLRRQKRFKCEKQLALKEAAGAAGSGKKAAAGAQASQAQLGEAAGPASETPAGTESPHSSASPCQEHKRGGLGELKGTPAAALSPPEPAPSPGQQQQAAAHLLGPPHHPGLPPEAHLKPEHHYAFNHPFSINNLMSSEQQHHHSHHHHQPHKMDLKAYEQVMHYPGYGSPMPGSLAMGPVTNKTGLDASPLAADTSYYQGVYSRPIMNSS
# In short: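 Measured: reporter mRNA induction or loss in HepG2 transiently carrying multiple cis-regulated reporter units, 24 h after dosing. Quantified by RT-PCR plus capillary electrophoresis, normalised to DMSO.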
# [20] = biological target: X-box-binding protein 1 (Homo sapiens) (UniProt P17861); test: ATG_Xbp1_CIS: Attagene CIS-FACTORIAL HepG2 Assay for human X-box Binding Protein 1 (XBP1) (AID 2282972); conditions: HepG2 XBP1 cis-element reporter, Attagene multiplex; actives raise or lower the signal
# X-box-binding protein 1 (Homo sapiens), sequence (P17861 whole entry, looked up): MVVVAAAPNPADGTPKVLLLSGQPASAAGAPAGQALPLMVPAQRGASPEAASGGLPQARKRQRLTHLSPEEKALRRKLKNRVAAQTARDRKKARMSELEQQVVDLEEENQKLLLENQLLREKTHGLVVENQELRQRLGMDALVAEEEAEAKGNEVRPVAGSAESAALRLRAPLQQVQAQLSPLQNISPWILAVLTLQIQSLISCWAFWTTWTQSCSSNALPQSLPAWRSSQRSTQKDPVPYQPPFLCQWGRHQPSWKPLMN
# In short: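 HepG2 cells transiently transfected with cis-regulated multiple reporter transcription units; endogenous transcription factor activity measured 24 hours after chemical dosing. Reporter mRNA quantified by RT-PCR, 6-FAM primer extension, HpaI digestion and capillary electrophoresis; bidirectional fitting versus DMSO.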
structure (smiles),measurement,setting,value
[N-]=[N+]=CC(=O)OC[C@H](N)C(=O)O,outcome,[1],inactive
same,outcome,[2],inactive
same,outcome,[3],inactive
same,outcome,[4],inactive
same,outcome,[5],inactive
same,outcome,[6],inactive
same,outcome,[7],inactive
same,outcome,[8],inactive
same,outcome,[9],inactive
same,outcome,[10],inactive
same,outcome,[11],inactive
same,outcome,[12],inactive
same,outcome,[13],inactive
same,outcome,[14],inactive
same,outcome,[15],inactive
same,outcome,[16],inactive
same,outcome,[17],inactive
O=C(NCNC(=O)NC1C(=O)NC(=O)N1CO)NC1C(=O)NC(=O)N1CO (centres undefined),outcome,[18],inactive
same,outcome,[19],inactive
same,AC50,[2],133 µM (active)
same,outcome,[3],inactive
same,outcome,[4],inactive
same,outcome,[5],inactive
same,outcome,[6],inactive
same,outcome,[7],inactive
same,outcome,[8],inactive
same,AC50,[9],100 µM (active)
same,AC50,[20],151 µM (active)
same,outcome,[12],inactive
same,outcome,[13],inactive
same,outcome,[14],inactive
same,AC50,[17],157 µM (active)
C[N+](C)=CCl,outcome,[1],inactive
same,outcome,[2],inactive
same,outcome,[3],inactive
same,outcome,[4],inactive
same,outcome,[5],inactive
same,outcome,[6],inactive
same,outcome,[7],inactive
same,outcome,[8],inactive
same,outcome,[9],inactive
same,outcome,[10],inactive
same,outcome,[12],inactive
same,outcome,[13],inactive
same,outcome,[14],inactive
same,outcome,[15],inactive
same,outcome,[16],inactive
same,outcome,[17],inactive
c1cc(OCC2CO2)ccc1Cc1ccc(OCC2CO2)cc1 (centres undefined),AC50,[1],19.6 µM (active)
same,outcome,[19],inactive
same,AC50,[2],33.4 µM (active)
same,AC50,[3],37.6 µM (active)
same,AC50,[4],33.4 µM (active)
same,outcome,[6],inactive
same,AC50,[7],35.2 µM (active)
same,outcome,[8],inactive
same,outcome,[9],inactive
same,AC50,[10],8.36 µM (active)
same,outcome,[11],inactive
same,outcome,[12],inactive
same,outcome,[13],inactive
same,outcome,[14],inactive
same,AC50,[16],54.7 µM (active)
same,AC50,[17],25.3 µM (active)
C=C(Cl)CCl,outcome,[1],inactive
same,outcome,[19],inactive
same,outcome,[2],inactive
same,outcome,[3],inactive
same,outcome,[4],inactive
same,outcome,[5],inactive
same,outcome,[6],inactive
same,outcome,[7],inactive
same,outcome,[8],inactive
same,outcome,[9],inactive
same,outcome,[10],inactive
same,outcome,[20],inactive
same,outcome,[11],inactive
same,outcome,[12],inactive
same,outcome,[13],inactive
same,outcome,[14],inactive
same,outcome,[16],inactive
same,outcome,[17],inactive
CC(C)(c1cc(Cl)c(O)c(Cl)c1)c1cc(Cl)c(O)c(Cl)c1,outcome,[1],inactive
same,outcome,[18],inactive
same,outcome,[19],inactive
same,outcome,[3],inactive
same,outcome,[4],inactive
same,outcome,[5],inactive
same,outcome,[6],inactive
same,AC50,[7],33.4 µM (active)
same,outcome,[8],inactive
same,outcome,[9],inactive
same,AC50,[10],27.2 µM (active)
same,outcome,[20],inactive
same,outcome,[11],inactive
same,AC50,[12],47.8 µM (active)
same,outcome,[13],inactive
same,outcome,[14],inactive
same,AC50,[16],9 µM (active)
same,outcome,[17],inactive
CCOC(=O)COc1ccc(Cl)cc1Cl,outcome,[1],inactive
same,outcome,[19],inactive
same,outcome,[2],inactive
same,outcome,[3],inactive
same,outcome,[4],inactive
same,outcome,[6],inactive
same,outcome,[7],inactive
same,outcome,[8],inactive
same,outcome,[9],inactive
same,outcome,[11],inactive
same,outcome,[12],inactive
same,outcome,[13],inactive
same,outcome,[14],inactive
same,outcome,[16],inactive
same,outcome,[17],inactive
Cl/C=C\CCl,outcome,[1],inactive
same,outcome,[19],inactive
same,outcome,[2],inactive
same,outcome,[3],inactive
same,outcome,[4],inactive
same,outcome,[5],inactive
same,outcome,[6],inactive
same,outcome,[7],inactive
same,outcome,[8],inactive
same,outcome,[9],inactive
same,outcome,[10],inactive
same,outcome,[20],inactive
same,outcome,[11],inactive
same,outcome,[12],inactive
same,outcome,[13],inactive
same,outcome,[14],inactive
same,outcome,[15],inactive
same,outcome,[16],inactive
same,outcome,[17],inactive
